The whole screen tested about 5,500 compounds, of which about 2,000 (36%) were called active. Roughly 18% stayed inconclusive and do not appear here. Rule as the data show it: active = normalized growth mostly below about 0.91 (no sharp cut-off); inconclusive = no clear call, values can overlap the other calls; inactive = mostly above about 0.92. Some of the results follow.
Assay: chemical genetic growth profiling, strain panel (AID 1159580);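 also: tested at 20 µM; growth read once vehicle control cultures reached saturation at 30 °C; 1 = growth at the plate median or of vehicle wells; lower values mean less growth of the strain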
Settings: growth OD

## CC(=O)Oc1cc(-c2coc3cc(OC(C)=O)c(OC(C)=O)c(OC(C)=O)c3c2=O)cc(OC(C)=O)c1OC(C)=O
S. cerevisiae deletion strains, locus YKL009W, strain mrt4, stronger effect = lower value
  normalized growth: 1.05 (inactive)
S. cerevisiae deletion strains, locus YKL068W, stronger effect = lower value
  normalized growth: 1.01 (inactive)
S. cerevisiae deletion strains, locus YKL085W, strain MDH1 (second series), stronger effect = lower value
  normalized growth: 1.01 (inactive)
S. cerevisiae deletion strains, locus YKL085W, strain MDH1, stronger effect = lower value
  normalized growth: 1.01 (inactive)
S. cerevisiae deletion strains, locus YKL160W, strain elf1, stronger effect = lower value
  normalized growth: 0.926 (inactive)
S. cerevisiae deletion strains, locus YKL190W, strain CNB1, stronger effect = lower value
  normalized growth: 0.888 (active)
S. cerevisiae deletion strains, locus YKR001C, strain vps1, stronger effect = lower value
  normalized growth: 0.962 (inactive)
S. cerevisiae deletion strains, locus YKR026C, strain gcn3, stronger effect = lower value
  normalized growth: 0.979 (inactive)
S. cerevisiae deletion strains, locus YKR091W, strain srl3, stronger effect = lower value
  normalized growth: 0.985 (inactive)
S. cerevisiae deletion strains, locus YLL001W, strain dnm1, stronger effect = lower value
  normalized growth: 0.918 (inactive)
S. cerevisiae deletion strains, locus YLL026W, stronger effect = lower value
  normalized growth: 0.966 (inactive)
S. cerevisiae deletion strains, locus YLL041C, strain sdh2, stronger effect = lower value
  normalized growth: 0.967 (inactive)
S. cerevisiae deletion strains, locus YLR027C, strain aat2, stronger effect = lower value
  normalized growth: 0.964 (inactive)
S. cerevisiae deletion strains, locus YLR039C, strain RIC1, stronger effect = lower value
  normalized growth: 0.635 (active)
S. cerevisiae deletion strains, locus YLR058C, strain SHM2, stronger effect = lower value
  normalized growth: 0.272 (active)
S. cerevisiae deletion strains, locus YLR102C, strain apc9, stronger effect = lower value
  normalized growth: 1.03 (inactive)
S. cerevisiae deletion strains, locus YLR113W, strain HOG1, stronger effect = lower value
  normalized growth: 1.11 (inactive)
S. cerevisiae deletion strains, locus YLR221C, strain rsa3, stronger effect = lower value
  normalized growth: 0.911 (inactive)
S. cerevisiae deletion strains, locus YLR258W, strain gsy2, stronger effect = lower value
  normalized growth: 0.963 (inactive)
S. cerevisiae deletion strains, locus YLR262C, strain YPT6 (second series), stronger effect = lower value
  normalized growth: 0.887 (inactive)
S. cerevisiae deletion strains, locus YLR262C, strain YPT6, stronger effect = lower value
  normalized growth: 0.89 (inactive)
S. cerevisiae deletion strains, locus YLR268W, strain sec22, stronger effect = lower value
  normalized growth: 0.889 (inactive)
S. cerevisiae deletion strains, locus YLR320W, strain mms22, stronger effect = lower value
  normalized growth: 0.9 (inactive)
S. cerevisiae deletion strains, locus YLR342W, strain FKS1 (second series), stronger effect = lower value
  normalized growth: 0.659 (active)
S. cerevisiae deletion strains, locus YLR342W, strain FKS1, stronger effect = lower value
  normalized growth: 0.904 (active)
S. cerevisiae deletion strains, locus YLR357W, strain rsc2, stronger effect = lower value
  normalized growth: 0.77 (active)
S. cerevisiae deletion strains, locus YLR370C, strain arc18, stronger effect = lower value
  normalized growth: 0.909 (active)
S. cerevisiae deletion strains, locus YLR371W, strain rom2, stronger effect = lower value
  normalized growth: 0.801 (active)
S. cerevisiae deletion strains, locus YLR384C, strain iki3, stronger effect = lower value
  normalized growth: 0.965 (inactive)
S. cerevisiae deletion strains, locus YLR418C, strain cdc73, stronger effect = lower value
  normalized growth: 0.782 (active)
S. cerevisiae deletion strains, locus YML016C, strain PPZ1, stronger effect = lower value
  normalized growth: 0.71 (active)
S. cerevisiae deletion strains, locus YML032C, strain rad52, stronger effect = lower value
  normalized growth: 0.83 (active)
S. cerevisiae deletion strains, locus YML120C, strain ndi1, stronger effect = lower value
  normalized growth: 0.898 (active)
S. cerevisiae deletion strains, locus YML124C, strain tub3, stronger effect = lower value
  normalized growth: 1 (inactive)
S. cerevisiae deletion strains, locus YMR058W, strain fet3, stronger effect = lower value
  normalized growth: 0.698 (active)
S. cerevisiae deletion strains, locus YMR078C, strain ctf18, stronger effect = lower value
  normalized growth: 1.01 (inactive)
S. cerevisiae deletion strains, locus YMR125W, strain sto1, stronger effect = lower value
  normalized growth: 1.03 (inactive)
S. cerevisiae deletion strains, locus YMR129W, stronger effect = lower value
  normalized growth: 0.98 (inactive)
S. cerevisiae deletion strains, locus YMR205C, strain PFK2, stronger effect = lower value
  normalized growth: 0.896 (inactive)
S. cerevisiae deletion strains, locus YMR223W, strain ubp8, stronger effect = lower value
  normalized growth: 0.938 (inactive)
S. cerevisiae deletion strains, locus YMR231W, strain pep5, stronger effect = lower value
  normalized growth: 0.924 (active)
S. cerevisiae deletion strains, locus YMR263W, strain SAP30, stronger effect = lower value
  normalized growth: 0.734 (active)
S. cerevisiae deletion strains, locus YMR307W, strain GAS1, stronger effect = lower value
  normalized growth: 0.67 (inactive)
S. cerevisiae deletion strains, locus YNL067W, strain RPL9B, stronger effect = lower value
  normalized growth: 0.848 (active)
S. cerevisiae deletion strains, locus YNL071W, strain lat1, stronger effect = lower value
  normalized growth: 0.979 (inactive)
S. cerevisiae deletion strains, locus YNL183C, strain NPR1, stronger effect = lower value
  normalized growth: 0.988 (inactive)
S. cerevisiae deletion strains, locus YNL209W, strain ssb2, stronger effect = lower value
  normalized growth: 0.785 (active)
S. cerevisiae deletion strains, locus YNL233W, strain BNI4, stronger effect = lower value
  normalized growth: 0.824 (active)
S. cerevisiae deletion strains, locus YNL248C, strain rpa49, stronger effect = lower value
  normalized growth: 0.945 (inactive)
S. cerevisiae deletion strains, locus YNL250W, strain rad50, stronger effect = lower value
  normalized growth: 1.06 (inactive)
S. cerevisiae deletion strains, locus YNL271C, strain bni1, stronger effect = lower value
  normalized growth: 1.01 (inactive)
S. cerevisiae deletion strains, locus YNL298W, strain CLA4, stronger effect = lower value
  normalized growth: 0.998 (inactive)
S. cerevisiae deletion strains, locus YNL307C, strain MCK1, stronger effect = lower value
  normalized growth: 1.02 (inactive)
S. cerevisiae deletion strains, locus YNL322C, strain KRE1 (second series), stronger effect = lower value
  normalized growth: 0.972 (inactive)
S. cerevisiae deletion strains, locus YNL322C, strain KRE1, stronger effect = lower value
  normalized growth: 0.767 (active)
S. cerevisiae deletion strains, locus YNR049C, strain mso1, stronger effect = lower value
  normalized growth: 0.979 (inactive)
S. cerevisiae deletion strains, locus YNR052C, strain pop2, stronger effect = lower value
  normalized growth: 0.658 (active)
S. cerevisiae deletion strains, locus YOL012C, strain htz1
  normalized growth: 0.316 (inactive)
S. cerevisiae deletion strains, locus YOL147C, strain pex11, stronger effect = lower value
  normalized growth: 0.694 (active)
S. cerevisiae deletion strains, locus YOR001W, strain rrp6, stronger effect = lower value
  normalized growth: 0.859 (active)
S. cerevisiae deletion strains, locus YOR061W, strain CKA2, stronger effect = lower value
  normalized growth: 0.887 (active)
S. cerevisiae deletion strains, locus YOR069W, strain VPS5, stronger effect = lower value
  normalized growth: 0.904 (active)
S. cerevisiae deletion strains, locus YOR070C, strain gyp1, stronger effect = lower value
  normalized growth: 0.937 (inactive)
S. cerevisiae deletion strains, locus YOR080W, strain dia2, stronger effect = lower value
  normalized growth: 0.899 (active)
S. cerevisiae deletion strains, locus YOR083W, strain WHI5, stronger effect = lower value
  normalized growth: 0.908 (inactive)
S. cerevisiae deletion strains, locus YOR106W, strain vam3, stronger effect = lower value
  normalized growth: 0.778 (active)
S. cerevisiae deletion strains, locus YOR136W, strain idh2, stronger effect = lower value
  normalized growth: 1 (inactive)
S. cerevisiae deletion strains, locus YOR144C, strain elg1, stronger effect = lower value
  normalized growth: 0.797 (active)
S. cerevisiae deletion strains, locus YOR184W, strain ser1, stronger effect = lower value
  normalized growth: 0.905 (inactive)
S. cerevisiae deletion strains, locus YOR231W, strain MKK1, stronger effect = lower value
  normalized growth: 1.05 (inactive)
S. cerevisiae deletion strains, locus YOR265W, strain rbl2, stronger effect = lower value
  normalized growth: 0.946 (inactive)
S. cerevisiae deletion strains, locus YOR270C, strain vph1, stronger effect = lower value
  normalized growth: 0.564 (active)
S. cerevisiae deletion strains, locus YOR290C, strain snf2, stronger effect = lower value
  normalized growth: 0.322 (active)
S. cerevisiae deletion strains, locus YOR316C, strain cot1, stronger effect = lower value
  normalized growth: 1.02 (inactive)
S. cerevisiae deletion strains, locus YPL051W, strain arl3, stronger effect = lower value
  normalized growth: 0.847 (active)
S. cerevisiae deletion strains, locus YPL055C, strain LGE1, stronger effect = lower value
  normalized growth: 0.751 (active)
S. cerevisiae deletion strains, locus YPL078C, strain atp4, stronger effect = lower value
  normalized growth: 0.772 (active)
S. cerevisiae deletion strains, locus YPL106C, strain sse1, stronger effect = lower value
  normalized growth: 0.869 (inactive)
S. cerevisiae deletion strains, locus YPL240C, strain hsp82, stronger effect = lower value
  normalized growth: 0.961 (inactive)
S. cerevisiae deletion strains, locus YPL256C, strain CLN2, stronger effect = lower value
  normalized growth: 1.12 (inactive)
S. cerevisiae deletion strains, locus YPR119W, strain clb2, stronger effect = lower value
  normalized growth: 1.03 (inactive)
S. cerevisiae deletion strains, locus YPR141C, strain kar3, stronger effect = lower value
  normalized growth: 1.03 (inactive)
S. cerevisiae deletion strains, locus YPR163C, strain tif3, stronger effect = lower value
  normalized growth: 0.989 (inactive)
S. cerevisiae deletion strains, locus YPR167C, strain met16, stronger effect = lower value
  normalized growth: 0.953 (inactive)
S. cerevisiae deletion strains, strain wtn01, stronger effect = lower value
  normalized growth: 0.882 (active)
S. cerevisiae strains, strain wild type, stronger effect = lower value
  normalized growth: 0.75 (active)
